The supplement of paper PMC6805474

How the values were obtained:
[1] = system: Schistosoma mansoni schistosomula (LE); test: XTT viability relative to DMSO control; higher = more viable (less active); conditions: 72 h; 10 µM
Procedure: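 XTT/PMS was then added for a further 24 h (72 h total) and A450 was read. % viability = (sample - heat-killed control)/(DMSO control - heat-killed control) x 100, from duplicate wells in two independent experiments.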

[2] = system: Schistosoma mansoni schistosomula (NMRI); test: phenotypic severity score (0-4); higher = more antischistosomal effect, active = 2 or more; conditions: 10 µM
[3] = system: Schistosoma mansoni schistosomula (Liberian); test: drug effect (1 - score/DMSO control score) (fraction); higher = more antischistosomal effect, active = 0.5 or more; extreme values may be limits of the assay; conditions: 10 µM
Method in brief: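 Liberian-strain Schistosoma mansoni schistosomula, mechanically transformed from cercariae and pre-incubated at least 12 h, were exposed in duplicate (50 per well, flat-bottom 96-well plates) to 10 µM compound in Medium 199 with 5% FCS at 37 °C, 5% CO2, with 0.1% DMSO control wells. Wells were scored visually (10×) at 24, 48 and 72 h on a quarter-point scale from 3 (normal) to 0 (dead). Drug effect was derived from the mean test-well score relative to the mean DMSO-control score. Negative values were set to zero, and plates were valid only if control wells averaged at least 2.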
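Wherever phenotypic severity score (0-4) is given: visual microscopic scoring of shape, motility and density changes versus 0.5% DMSO solvent controls, one point per descriptor, degeneracy or death scored 4, mean of duplicate wells.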

Question: Which XTT viability [1] does the source give for `COc1cc(OC)cc(C(=O)NCC2Cc3cc(Cl)cc(-c4ccncc4)c3O2)c1` (stereo not drawn) here?
Answer: Its XTT viability is 153%.

Question: And the phenotypic severity score ([2]; 24 h)?
Answer: Its phenotypic severity score is 0 (inactive).

Question: What about the phenotypic severity score ([2]; 48 h) of the same compound?
Answer: Its phenotypic severity score is 0 (inactive).

Question: And the phenotypic severity score ([2]; 72 h)?
Answer: Its phenotypic severity score is 0 (inactive).

Question: And the drug effect ([3]; 24 h)?
Answer: The drug effect was 0.1 (inactive).

Question: And the drug effect ([3]; 48 h)?
Answer: Its drug effect is 0.189 (inactive).

Question: What about the drug effect ([3]; 72 h) of the same compound?
Answer: Its drug effect is 0.152 (inactive).

Question: With `c1cc(C2=NCCN2)cc(-c2cc(-c3ccc(C4=NCCN4)cc3)no2)c1` as the compound, how does the XTT viability [1] read?
Answer: Its XTT viability is 115%.

Question: What about the phenotypic severity score ([2]; 24 h) of the same compound?
Answer: Its phenotypic severity score is 0 (inactive).

Question: What about the phenotypic severity score ([2]; 48 h) of the same compound?
Answer: Its phenotypic severity score is 0 (inactive).

Question: What about the phenotypic severity score ([2]; 72 h) of the same compound?
Answer: Its phenotypic severity score is 0 (inactive).

Question: And the drug effect ([3]; 24 h)?
Answer: Its drug effect is 0.1 (inactive).

Question: What about the drug effect ([3]; 48 h) of the same compound?
Answer: The drug effect was 0.111 (inactive).

Question: And the drug effect ([3]; 72 h)?
Answer: Its drug effect is 0.125 (inactive).

Question: What does the source list for `CN1CCN(S(=O)(=O)c2ccc(-c3ccc4c(Nc5ccc6nn[nH]c6c5)ccnc4c3)cc2)CC1`?
Answer: XTT viability [1]: 152%; phenotypic severity score ([2]; 24 h): 0 (inactive); phenotypic severity score ([2]; 48 h): 0 (inactive); phenotypic severity score ([2]; 72 h): 0 (inactive); drug effect ([3]; 24 h): 0.1 (inactive); drug effect ([3]; 48 h): 0.135 (inactive); drug effect ([3]; 72 h): 0.0909 (inactive)

Question: With `O=C(NCc1ccco1)N1CCN(Cc2ccc(Cl)s2)CC1` as the compound, how does the XTT viability [1] read?
Answer: The XTT viability was 93.6%.

Question: And the phenotypic severity score ([2]; 24 h)?
Answer: The phenotypic severity score was 0 (inactive).

Question: What about the phenotypic severity score ([2]; 48 h) of the same compound?
Answer: Its phenotypic severity score is 0 (inactive).

Question: And the phenotypic severity score ([2]; 72 h)?
Answer: The phenotypic severity score was 0 (inactive).

Question: What about the drug effect ([3]; 24 h) of the same compound?
Answer: The drug effect was 0.136 (inactive).

Question: And the drug effect ([3]; 48 h)?
Answer: The drug effect was 0.3 (inactive).

Question: What about the drug effect ([3]; 72 h) of the same compound?
Answer: The drug effect was 0.345 (inactive).

Question: What does the source list for `O=C(Nc1nc(-c2ccccn2)cs1)C1CC1c1ccccc1F` (stereo not drawn)?
Answer: XTT viability [1]: 71.7%; phenotypic severity score ([2]; 24 h): 0 (inactive); phenotypic severity score ([2]; 48 h): 0 (inactive); phenotypic severity score ([2]; 72 h): 0 (inactive); drug effect ([3]; 24 h): 0.182 (inactive); drug effect ([3]; 48 h): 0.3 (inactive); drug effect ([3]; 72 h): 0.127 (inactive)

Question: `Cc1ccc(C(=O)Nc2ccc(S(=O)(=O)O)c3cc(S(=O)(=O)O)cc(S(=O)(=O)O)c23)cc1NC(=O)c1cccc(NC(=O)Nc2cccc(C(=O)Nc3cc(C(=O)Nc4ccc(S(=O)(=O)O)c5cc(S(=O)(=O)O)cc(S(=O)(=O)O)c45)ccc3C)c2)c1` was tested. Which XTT viability [1] did it give?
Answer: The XTT viability was 94.8%.

Question: What about the phenotypic severity score ([2]; 24 h) of the same compound?
Answer: Its phenotypic severity score is 0 (inactive).

Question: And the phenotypic severity score ([2]; 48 h)?
Answer: Its phenotypic severity score is 0 (inactive).

Question: What about the phenotypic severity score ([2]; 72 h) of the same compound?
Answer: Its phenotypic severity score is 0 (inactive).

Question: And the drug effect ([3]; 24 h)?
Answer: The drug effect was 0.15 (inactive).

Question: And the drug effect ([3]; 48 h)?
Answer: Its drug effect is 0.297 (inactive).

Question: And the drug effect ([3]; 72 h)?
Answer: The drug effect was 0.389 (inactive).

Question: Which XTT viability [1] does the source give for `COc1ccc(-c2cncc3ccc(C(=O)NCCCn4ccnc4)nc23)cc1` here?
Answer: The XTT viability was 121%.

Question: And the phenotypic severity score ([2]; 24 h)?
Answer: The phenotypic severity score was 1 (inactive).

Question: And the phenotypic severity score ([2]; 48 h)?
Answer: The phenotypic severity score was 0 (inactive).

Question: What about the phenotypic severity score ([2]; 72 h) of the same compound?
Answer: Its phenotypic severity score is 0 (inactive).

Question: What about the drug effect ([3]; 24 h) of the same compound?
Answer: The drug effect was < 0 (inactive).

Question: And the drug effect ([3]; 48 h)?
Answer: Its drug effect is 0.027 (inactive).

Question: What about the drug effect ([3]; 72 h) of the same compound?
Answer: Its drug effect is 0.0303 (inactive).

Question: What does the source list for `c1ccc(Oc2ccc(-c3cc(C4CCOCC4)[nH]n3)cc2)cc1`?
Answer: XTT viability [1]: 98.4%; phenotypic severity score ([2]; 24 h): 0 (inactive); phenotypic severity score ([2]; 48 h): 0 (inactive); phenotypic severity score ([2]; 72 h): 0 (inactive); drug effect ([3]; 24 h): 0.182 (inactive); drug effect ([3]; 48 h): 0.35 (inactive); drug effect ([3]; 72 h): 0.127 (inactive)

Question: Which results are given for `O=C(CCC1CCCCC1)Nc1cccc(-c2nnc(-c3ccco3)o2)c1`?
Answer: XTT viability [1]: 145%; phenotypic severity score ([2]; 24 h): 2 (active); phenotypic severity score ([2]; 48 h): 4 (active); phenotypic severity score ([2]; 72 h): 4 (active); drug effect ([3]; 24 h): 0.182 (inactive); drug effect ([3]; 48 h): 0.2 (inactive); drug effect ([3]; 72 h): 0.167 (inactive)

Question: How did the XTT viability [1] turn out when `CC1CCCCN1C(=O)NCCc1coc(-c2ccc(F)cc2)n1` (stereo not drawn) was run?
Answer: Its XTT viability is 131%.

Question: And the phenotypic severity score ([2]; 24 h)?
Answer: The phenotypic severity score was 1 (inactive).

Question: What about the phenotypic severity score ([2]; 48 h) of the same compound?
Answer: Its phenotypic severity score is 0 (inactive).

Question: What about the phenotypic severity score ([2]; 72 h) of the same compound?
Answer: Its phenotypic severity score is 0 (inactive).

Question: What about the drug effect ([3]; 24 h) of the same compound?
Answer: Its drug effect is 0.0909 (inactive).

Question: What about the drug effect ([3]; 48 h) of the same compound?
Answer: The drug effect was 0.25 (inactive).

Question: What about the drug effect ([3]; 72 h) of the same compound?
Answer: The drug effect was 0.236 (inactive).

Question: Which results are given for `Cn1ccnc1CNCCS(=O)(=O)c1cccc(Nc2ccc(-c3cccc(F)c3)cn2)c1`?
Answer: XTT viability [1]: 114%; phenotypic severity score ([2]; 24 h): 0 (inactive); phenotypic severity score ([2]; 48 h): 0 (inactive); phenotypic severity score ([2]; 72 h): 0 (inactive); drug effect ([3]; 24 h): 0.1 (inactive); drug effect ([3]; 48 h): 0.0556 (inactive); drug effect ([3]; 72 h): 0.125 (inactive)

Question: Which results are given for `C[C@]1(O)C[C@@H](c2nc(-c3ccc4ccc(-c5ccccc5)nc4c3)c3c(N)nccn32)C1`?
Answer: XTT viability [1]: 64%; phenotypic severity score ([2]; 24 h): 0 (inactive); phenotypic severity score ([2]; 48 h): 0 (inactive); phenotypic severity score ([2]; 72 h): 0 (inactive); drug effect ([3]; 24 h): 0.05 (inactive); drug effect ([3]; 48 h): 0.027 (inactive); drug effect ([3]; 72 h): 0.111 (inactive)

Question: What does the source list for `O=C(NCCN1CCCC1)c1cc(NCCCCN2CCC(F)(F)CC2)nc2ccc(Cl)cc12`?
Answer: XTT viability [1]: 86.9%; phenotypic severity score ([2]; 24 h): 2 (active); phenotypic severity score ([2]; 48 h): 4 (active); phenotypic severity score ([2]; 72 h): 4 (active); drug effect ([3]; 24 h): 0.3 (inactive); drug effect ([3]; 48 h): 0.389 (inactive); drug effect ([3]; 72 h): 0.562 (active)

Question: For `COC(=O)c1ccc(F)cc1NS(=O)(=O)c1cccc(-c2cnn(Cc3ccccc3)c2)c1`, which XTT viability [1] is on record?
Answer: The XTT viability was 89.1%.

Question: And the phenotypic severity score ([2]; 24 h)?
Answer: Its phenotypic severity score is 1 (inactive).

Question: What about the phenotypic severity score ([2]; 48 h) of the same compound?
Answer: Its phenotypic severity score is 1 (inactive).

Question: What about the phenotypic severity score ([2]; 72 h) of the same compound?
Answer: Its phenotypic severity score is 1 (inactive).

Question: And the drug effect ([3]; 24 h)?
Answer: Its drug effect is 0.409 (inactive).

Question: And the drug effect ([3]; 48 h)?
Answer: Its drug effect is 0.45 (inactive).

Question: What about the drug effect ([3]; 72 h) of the same compound?
Answer: Its drug effect is 0.455 (inactive).

Question: Which results are given for `CC(C)(C)c1cnc(NC(=O)c2ccccc2O)s1`?
Answer: XTT viability [1]: 79.9%; phenotypic severity score ([2]; 24 h): 0 (inactive); phenotypic severity score ([2]; 48 h): 1 (inactive); phenotypic severity score ([2]; 72 h): 1 (inactive); drug effect ([3]; 24 h): 1 (active); drug effect ([3]; 48 h): 1 (active); drug effect ([3]; 72 h): 1 (active)

Question: How did the XTT viability [1] turn out when `CNc1snc(C)c1C(=O)NCCOc1ccc(OC)cc1` was run?
Answer: Its XTT viability is 91.3%.

Question: And the phenotypic severity score ([2]; 24 h)?
Answer: Its phenotypic severity score is 1 (inactive).

Question: And the phenotypic severity score ([2]; 48 h)?
Answer: The phenotypic severity score was 0 (inactive).

Question: And the phenotypic severity score ([2]; 72 h)?
Answer: The phenotypic severity score was 0 (inactive).

Question: What about the drug effect ([3]; 24 h) of the same compound?
Answer: Its drug effect is 0.0909 (inactive).

Question: And the drug effect ([3]; 48 h)?
Answer: The drug effect was 0.15 (inactive).

Question: What about the drug effect ([3]; 72 h) of the same compound?
Answer: Its drug effect is 0.127 (inactive).

Question: Which results are given for `CNC1C(OC2C(OC3C(O)C(O)C(NC(=N)N)C(O)C3NC(=N)N)OC(C)C2(O)C=O)OC(CO)C(O)C1O` (stereo not drawn)?
Answer: XTT viability [1]: 93%; phenotypic severity score ([2]; 24 h): 0 (inactive); phenotypic severity score ([2]; 48 h): 0 (inactive); phenotypic severity score ([2]; 72 h): 0 (inactive); drug effect ([3]; 24 h): 0.182 (inactive); drug effect ([3]; 48 h): 0.1 (inactive); drug effect ([3]; 72 h): 0.0727 (inactive)

Question: With `CC(C)(CN)c1nc(-c2ccc(Cl)c(O)c2)c(-c2ccnc(N)n2)[nH]1` as the compound, how does the XTT viability [1] read?
Answer: Its XTT viability is 156%.

Question: And the phenotypic severity score ([2]; 24 h)?
Answer: The phenotypic severity score was 0 (inactive).

Question: What about the phenotypic severity score ([2]; 48 h) of the same compound?
Answer: The phenotypic severity score was 0 (inactive).

Question: And the phenotypic severity score ([2]; 72 h)?
Answer: Its phenotypic severity score is 0 (inactive).

Question: What about the drug effect ([3]; 24 h) of the same compound?
Answer: The drug effect was 0.15 (inactive).

Question: What about the drug effect ([3]; 48 h) of the same compound?
Answer: The drug effect was 0.167 (inactive).

Question: What about the drug effect ([3]; 72 h) of the same compound?
Answer: Its drug effect is 0.312 (inactive).

Question: Which XTT viability [1] does the source give for `COc1cc(Br)cc2cc(C(=O)Nc3cccc(C(F)(F)F)c3)c(=O)oc12` here?
Answer: Its XTT viability is 90.6%.

Question: And the phenotypic severity score ([2]; 24 h)?
Answer: Its phenotypic severity score is 0 (inactive).

Question: What about the phenotypic severity score ([2]; 48 h) of the same compound?
Answer: Its phenotypic severity score is 0 (inactive).

Question: And the phenotypic severity score ([2]; 72 h)?
Answer: Its phenotypic severity score is 0 (inactive).

Question: What about the drug effect ([3]; 24 h) of the same compound?
Answer: The drug effect was 0.1 (inactive).

Question: And the drug effect ([3]; 48 h)?
Answer: Its drug effect is 0.0556 (inactive).

Question: And the drug effect ([3]; 72 h)?
Answer: The drug effect was 0.0556 (inactive).
